The list is not random: actives were taken first. Their share in the collection is about 1.2%.
RecA splice inh = Mtb RecA intein splicing inhibitors, primary screen, biochemical, fluorescence, HTS; cell-free RecA intein splicing; inhibition, % (no concentration beside the values); 290,000 compounds, 0.75% hits; AID 2221, 2009; in the data active = inhibition above about 30%;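 also: 0% = vehicle wells and 100% = reference inhibitor control wells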
CCHFV vOTU inh = CCHFV vOTU protease inhibitors, primary screen, biochemical, Pep-AMC substrate, fluorescence; Crimean-Congo hemorrhagic fever virus L polyprotein viral ovarian tumor (vOTU) protease …; AID 651958, 2012; 370,000 compounds, 0.55% hits; inhibition, % at 11.5 µM; in the data active = inhibition above about 30%; also: 0% = vehicle wells with enzyme and 100% = no enzyme wells
Mtb bLac sens = beta-lactam sensitization of Mtb H37Rv, H37Rv; M. tuberculosis H37Rv growth with meropenem, percent inhibition; inhibition, % at 25 µM; 330,000 compounds, 0.27% hits;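 also: growth measured after seven days incubation then overnight dye step; 0% = bacteria only wells and 100% = bacteria with antibiotic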
Mtb UGM inh = M. tuberculosis UGM enzyme inhibitors, primary screen, biochemical, fluorescence polarization, single point; UDP-galactopyranose mutase (Mycobacterium tuberculosis (strain ATCC 25618 / H37Rv)), …; purified UGM, fluorescence polarization probe displacement; inhibition, % at 10 µM; 320,000 compounds, 0.06% hits; AID 504406, 2011; in the data active = inhibition above about 10%, passing the limit was not always enough
Target sequence (P9WIQ1 whole entry, looked up): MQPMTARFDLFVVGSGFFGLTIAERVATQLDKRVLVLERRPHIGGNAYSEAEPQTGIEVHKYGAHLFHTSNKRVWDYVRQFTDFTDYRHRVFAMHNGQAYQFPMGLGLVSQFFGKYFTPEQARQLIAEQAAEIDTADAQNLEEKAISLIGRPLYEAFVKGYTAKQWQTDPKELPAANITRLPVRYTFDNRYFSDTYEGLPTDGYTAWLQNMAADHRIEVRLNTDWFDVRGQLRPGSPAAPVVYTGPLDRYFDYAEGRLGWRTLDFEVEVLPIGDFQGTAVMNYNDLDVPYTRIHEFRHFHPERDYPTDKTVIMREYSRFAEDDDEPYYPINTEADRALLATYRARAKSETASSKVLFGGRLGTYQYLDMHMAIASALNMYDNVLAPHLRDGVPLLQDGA
Rv3671c inh = Rv3671c serine protease inhibitors, primary screen, biochemical, fluorescence polarization, M. tuberculosis H37Rv. inhibition, % at 5.96 µM. 320,000 compounds, 0.048% hits. AID 2606, 2010; in the data active = inhibition above about 38%;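 also: extracellular domain of Rv3671c used as enzyme; 0% = enzyme with DMSO and 100% = no enzyme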
GFP chromophore = counter-screen: blocks GFP chromophore formation, dose response, counter-screen, biochemical, fluorescence, homogeneous; cell-free GFP chromophore formation; EC50, µM; 2,100 compounds, 83% hits; shares compounds with RecA splice inh
* = called active by the depositor; u = inconclusive; x = no result shown. Unless noted, no rule for the calls is given here.

SMILES	RecA splice inh	CCHFV vOTU inh	Mtb bLac sens	Mtb UGM inh	Rv3671c inh	GFP chromophore
Cn1c(O)c(C2=NN(C(=O)CCl)C(c3ccccc3)C2)c(=O)n(C)c1=O (stereo unspecified)	45*	5	42	0	2	5.8*
N#CC(C#N)=C(C#N)c1ccc(Nc2ccccc2)cc1	52*	-3	11	0	-2	4.6*
C/C(C=NNC(=O)CSc1nnc(-c2ccc(Cl)cc2)n1-c1ccc(C)cc1)=C\c1ccccc1	x	2	x	x	x	x
Cc1[nH]n(-c2ccccc2)c(=O)c1C(C[N+](=O)[O-])c1ccc(Cl)cc1 (stereo unspecified)	82*	22	100	x	-77	15*
CCOc1ccc(C=Nn2c(-c3ccc(F)cc3)n[nH]c2=S)cc1	x	5	x	x	x	x
Cc1nc2c(C(=O)NCCC(C)C)c[nH]n2c(=O)c1Cl	-2	27	3	7	-4	x
CCS(=O)(=O)c1ccc2oc(Nc3ccc(OC)cc3)nc2c1	0	6	-17	-1	-4	x
COc1cccc(N2CC(C(=O)Nc3nnc(SCC(=O)c4ccccc4)s3)CC2=O)c1 (stereo unspecified)	94*	-6	8	x	-18	>38
COc1ccc(-c2oc(NC(=O)CCl)c(C#N)c2-c2ccc(OC)cc2)cc1	90*	17	98	-1	29	1.4*
CCOC(=O)C1=C(C)NC(SCc2cc(=O)[nH][nH]2)=C(C#N)C1c1cccs1 (stereo unspecified)	70*	9	3	1	6	20*
CC(C)(C)c1cc[n+](C2=C([O-])c3ccccc3C(=O)/C2=N\S(=O)(=O)c2ccccc2)cc1	50*	9	3	-1	-38	16*
CCOC(=O)[C@]12CCCC3=C1N(CCC3)C(=O)[C@@H](CC(=O)NCCC(C)C)C2	x	1	x	x	x	x
COc1cccc(-c2[nH]nc3c2C(c2ccc(C)o2)C(C#N)=C(N)O3)c1 (stereo unspecified)	78*	9	-4	2	-14	17*
Cc1[nH]n(-c2ccccc2)c(=O)c1C(c1ccccc1C(=O)O)c1c(C)[nH]n(-c2ccccc2)c1=O	-1	4	0	0	-2	x
CC(=O)N1CC2(c3ccccc3)CN(C(C)=O)CC(c3ccccc3)(C1)C2=O	62*	-6	-4	1	12	>38
Cc1c([N+](=O)[O-])cnc(Sc2ccccc2)c1[N+](=O)[O-]	85*	20	98	0	10	0.18*
COc1ccccc1-c1cc(C(F)(F)F)nc(S(=O)(=O)CCCC(=O)NCc2ccc(F)cc2)n1	47*	-4	0	3	4	7.7*
Cc1[nH]nc2c1C(c1cccs1)C(C#N)=C(N)O2 (stereo unspecified)	54*	-1	1	-1	-3	34*
O=C(CCN1C(=O)/C(=C/c2cccs2)SC1=S)Nc1cccc(O)c1	36*	3	4	-2	-15	>38
C=CC[C@@H](CC(=O)N[C@H](CO)Cc1ccccc1)C(=O)N[C@H](COC(=O)[C@@H](CC=C)CC(=O)OC(C)(C)C)Cc1c[nH]c2ccccc12	x	19	-4	-3	-7	x
Cc1cccc(N2C(=O)C(Cl)=C(N3CCOCC3)C2=O)c1	87*	1	u	0	0	4.5*
Cc1c(C(=O)O)c(=O)n(-c2ccccc2)n1-c1ccccc1	1	-8	-3	-4	11	x
N#CC(C#N)=C(Nc1ccc(F)cc1)SCc1cccc(Br)c1	55*	6	0	2	0	4.7*
O=C(CCl)NC(=O)NC12CC3CC(CC(C3)C1)C2	59*	-7	100	-3	-8	29*
O=C(C(=O)N1CCC(CNS(=O)(=O)c2ccccc2OC(F)(F)F)CC1)c1cccs1	x	7	x	x	x	x
SMILES	RecA splice inh	CCHFV vOTU inh	Mtb bLac sens	Mtb UGM inh	Rv3671c inh	GFP chromophore
COc1cc(C=C2C(=O)c3ccccc3C2=O)cc(OC)c1OC	x	-8	7	6	-4	x
O=C1CC(CC(=O)N/N=C/c2ccccc2[N+](=O)[O-])=NN1	90*	7	-1	0	-67	7.3*
CCCc1nn(C)c2c1C(c1cccnc1)C(C#N)=C(N)O2 (stereo unspecified)	60*	3	-9	-2	-6	24*
O=C(O)c1ccccc1-c1ccccc1C(=O)Nc1ccc(-c2nc3cc(Cl)ccc3o2)cc1	36*	7	56	0	-19	17*
O=C(NN=C/C=C/c1ccco1)c1cc(-c2ccc(Cl)cc2)n[nH]1	x	9	x	x	x	x
CCN(CC)S(=O)(=O)c1ccc(N2CCN(S(=O)(=O)c3ccccc3C#N)CC2)nc1	32*	-1	-1	x	3	>38
Cc1nc2ccccc2c2c1C(=O)N(CCC1=CCCCC1)C2=O	12	x	x	x	x	x
Cc1csc(NC(=O)c2ccc(COc3ccccc3F)o2)n1	x	5	x	x	x	x
Nc1ccc(C2=Nc3cccc4cccc(c34)N2)cc1	6	20	x	x	x	x
Cc1ccc(S(=O)(=O)Cc2cc(F)c([N+](=O)[O-])cc2[N+](=O)[O-])cc1	35*	x	100	3	-2	23*
N#CC1=C(N)N(c2ccccc2)C(c2ccccc2)C1(C#N)C#N (stereo unspecified)	43*	-4	19	3	12	31*
O=S(=O)(Nc1c(O)ccc2ccccc12)c1ccc(F)cc1	95*	2	2	3	-6	3*
C=CCN(CC#Cc1ccccc1)Cc1ccc(OC)cc1	x	0	x	x	x	x
Cc1nnc(NC(=O)c2nc(S(=O)(=O)Cc3ccccc3)ncc2Cl)s1	56*	6	-2	-1	-4	16*
N#Cc1ccc(OC[C@@H](O)CN2CCC(C(O)(c3ccccc3)c3ccccc3)CC2)cc1F	x	0	x	x	x	x
Cc1nc2ccc(S(=O)(=O)NCC(=O)NCc3cccs3)cc2s1	x	4	x	x	x	x
CCOc1cc(/C=C2\C(=O)N(c3ccc(C(N)=O)cc3)N=C2C)ccc1OC(=O)c1cccs1	94*	x	89	-3	-189	3.3*
C#CCOC(=O)c1ccccc1C(=O)n1nnc2ccccc21	51*	-6	31	1	-2	35*
Cn1c(=O)c2[nH]c(SCC(=O)N3CCN(c4cccc(C(F)(F)F)c4)CC3)nc2n(C)c1=O	x	-9	x	x	x	x
COc1ccc(-c2onc(C)c2-c2cscn2)c(O)c1	-2	0	4	3	-3	x
CC[C@@]1(O)C(=O)OCc2c1cc1n(c2=O)Cc2cc3c(N)cccc3nc2-1	-4	5	-5	1	0	x

Compound activity (PubChem BioAssay)
